Reference: the supplement of paper PMC6555819

Key:
Assay in all cases: PBM binding z-score (relative to random genomic background probes); higher = stronger binding; sequences stand for … in GC…GCGATTGACAGCGTAGAATGAAGG
[1] = test system: FXR:RXRa (NR concentration 270 nM, RXRa partner concentration 90 nM)
Summary of the method: (§1)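 Probes were double-stranded and carried 34-nt variable regions with direct-repeat seeds, single-nucleotide variants, half-site ablations and random human genomic background sequences, printed on custom Agilent 4×180K protein-binding microarrays. Arrays were incubated 1 h with ligand-free nuclear receptor dimers in PBS pH 7.4, 2% milk, 0.02% Triton X-100, 1 mM DTT, 0.2 mg/mL BSA and 0.4 mg/ml salmon testes DNA. Antibodies against each partner (one per run) detected binding, and scanned fluorescence was regression-normalized. Binding z-scores use the random background probes as reference.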

[2] = test system: LXRa:RXRa (NR concentration 270 nM, RXRa partner concentration 90 nM)
Summary of the method: as §1

[3] = test system: LXRa homodimer (NR concentration 270 nM)
Summary of the method: as §1

[4] = test system: LXRb:RXRa (NR concentration 270 nM, RXRa partner concentration 90 nM)
Summary of the method: as §1

[5] = test system: LXRb homodimer (NR concentration 270 nM)
Summary of the method: as §1

[6] = test system: PPARa:RXRa (NR concentration 270 nM, RXRa partner concentration 90 nM)
Summary of the method: as §1

[7] = test system: PPARg:RXRa (NR concentration 180 nM, RXRa partner concentration 90 nM)
Summary of the method: as §1

[8] = test system: PPARg:RXRa 270nM:90nM, anti-RXR (NR concentration 270 nM, RXRa partner concentration 90 nM)
Summary of the method: as §1

[9] = test system: PPARg:RXRa 30nM:10nM, anti-RXR (NR concentration 30 nM, RXRa partner concentration 10 nM)
Summary of the method: as §1

[10] = test system: PPARg:RXRa 90nM:30nM, anti-RXR (NR concentration 90 nM, RXRa partner concentration 30 nM)
Summary of the method: as §1

[11] = test system: PPARg:RXRa DBDmut IVT, anti-RXR (DBD mutation: RXRa K156A/R161A, NR concentration 270 nM, RXRa partner concentration 90 nM)
Summary of the method: as §1

[12] = test system: PPARg:RXRa IVT, anti-PPARg (NR concentration 270 nM, RXRa partner concentration 90 nM)
Summary of the method: as §1

[13] = test system: PPARg DBDmut:RXRa IVT, anti-PPARg (DBD mutation: PPARg1 K132A/R137A, NR concentration 270 nM, RXRa partner concentration 90 nM)
Summary of the method: as §1

[14] = test system: PPARg DBDmut IVT, anti-PPARg (DBD mutation: PPARg1 K132A/R137A, NR concentration 270 nM)
Summary of the method: as §1

[15] = test system: PPARg homodimer (NR concentration 180 nM)
Summary of the method: as §1

[16] = test system: PXR:RXRa (NR concentration 270 nM, RXRa partner concentration 90 nM)
Summary of the method: as §1

[17] = test system: PXR homodimer (NR concentration 270 nM)
Summary of the method: as §1

[18] = test system: RARa:RXR (NR concentration 270 nM, RXRa partner concentration 90 nM)
Summary of the method: as §1

[19] = test system: RARa homodimer (NR concentration 270 nM)
Summary of the method: as §1

[20] = test system: RARb:RXRa (NR concentration 270 nM, RXRa partner concentration 90 nM)
Summary of the method: as §1

Sequence	PBM binding z-score [1]	PBM binding z-score [2]	PBM binding z-score [3]	PBM binding z-score [4]	PBM binding z-score [5]	PBM binding z-score [6]	PBM binding z-score [7]	PBM binding z-score [8]	PBM binding z-score [9]	PBM binding z-score [10]	PBM binding z-score [11]	PBM binding z-score [12]	PBM binding z-score [13]	PBM binding z-score [14]	PBM binding z-score [15]	PBM binding z-score [16]	PBM binding z-score [17]	PBM binding z-score [18]	PBM binding z-score [19]	PBM binding z-score [20]
GCTAGTTGGTCAGTAAAAAGTCACACACCGGTCG	0.351	0.195	0.138	-0.0134	-0.0534	0.217	0.434	0.856	0.159	0.726	0.793	0.0874	0.0294	0.69	0.862	0.0868	-0.328	0.255	0.758	0.863
TCGAGTTGGTTAGTCGGGGCATTCAGCCAACATA	0.0149	-0.0453	-0.453	0.513	-0.685	0.218	-0.686	0.5	1.2	0.81	0.597	0.172	-0.755	-0.529	-0.2	0.148	0.163	0.142	-0.783	0.122
TAGCTTAGGTCATTGGGCCAGTATAGTACGCATC	4.59	4.02	1.12	2.62	0.994	4.09	2.96	3.44	1	2.18	2.21	3.15	0.561	0.108	1.34	1.97	0.132	2.53	0.063	3.72
ATATGTAGGGTATCGGGTCATTCAGTTTGCGCAT	2.08	2.17	1.58	3.25	1.84	4.3	5.64	5.05	2.42	4.32	6.53	6.58	2.46	2.33	2.08	3.66	7.07	2.95	0.891	2.09
CCTATTAGTTGACCATAAGGGCCACCGAAGCTCG	0.118	0.041	0.365	0.0156	0.659	0.169	0.368	0.219	0.231	0.304	0.171	0.5	0.477	0.579	1.36	-0.0446	0.497	0.206	1.88	1.02
CCTAGCGGGCCAATCTGGGTCACTCAAGGCTTGA	0.251	0.915	-0.728	0.534	-1.32	2.88	1.65	1.99	-0.227	1.17	3.83	4.82	-0.426	-0.554	0.532	0.83	-0.579	1.49	-0.347	1.45
